Data as given in ChEMBL document CHEMBL4513216, “Probing the Open Global Health Chemical Diversity Library for Multistage-Active Starting Points for Next-Generation Antimalarials” (ACS Infect Dis, 2020).
About 2,700 (4%) of roughly 68,000 compounds showed an effect of 50% or more. The entries come from a sample that favours strong results as a whole.

These compounds were tested on Plasmodium berghei (assay: Screen against P. berghei liver stage (PbLuc), transformed with Luciferase, at 2uM). Conditions: tested at 2 uM.
Assay type: functional, HepG2

Row | SMILES | INHIBITION
1 | COc1ccc(CNc2c(C)nn(C(C)C)c2C)cc1OC | -4.19%
2 | Cc1occc1C(=O)N1CCC(C(O)c2ccc(F)cc2)CC1 (configuration not stated) | 47.25%
3 | CC(c1ccccc1)N(C)CC(=O)NCCC#N (configuration not stated) | 59.24%
4 | CN(C)C(=O)CN1CCC2(CCN(C(=O)N(C)C)CC2)C1=O | 54.01%
5 | OC(c1ccccn1)C1CCN(Cc2cc3n(n2)CCNC3)CC1 (configuration not stated) | 60%
6 | Cc1nnc(CNC(=O)[C@@H]2C[C@H](NC(=O)C(C)(C)C)CN2C)[nH]1 | -4.77%
7 | COc1ccc(C)c2c1N(C(=O)c1cnc(C)s1)CCC2 | 18.01%
8 | c1cncc(COCC2CNCc3nccn3C2)c1 (configuration not stated) | 38.49%
9 | C1CCC(CO[C@@H]2CC[C@H]3[C@H]2OCCN3CC2CCOCC2)C1 | 42.01%
10 | O=C(C1CC(F)(F)C1)N1C[C@@H]2CN(CC3CC3)CCO[C@@H]2C1 | -14.21%
11 | O=C(CNC(=O)c1c(F)cccc1Cl)Nc1ccc(F)cn1 | 67.28%
12 | O=C(Nc1ccc2c(c1)OCO2)N1CCN(CCc2ccccc2)CC1 | 20.76%
13 | CC(C)(C)C(=O)NCCC(=O)NC(C)(C)c1ccc2c(c1)OCCO2 | -93.39%
14 | CNC(=O)c1cccnc1NCCOc1ccccc1 | -1.89%
15 | CN(C(=O)Nc1nncs1)C1CCN(c2ccccc2Cl)C1=O (configuration not stated) | 2.06%
16 | CC(=O)N1CCN(Cc2csc(-c3cnn(C)c3)n2)CC1 | -6.3%
17 | CCc1cnc(CN(C)C2CCN(Cc3nnc(C4CC4)n3C)C2)o1 (configuration not stated) | -11.16%
18 | Cc1ccccc1OC1CCN(CC(=O)Nc2cn(C)nc2C)CC1 | 54.75%
19 | CCc1cnc(C)nc1NCCN1CCCCCC1 | 7.08%
20 | CC(C)(CNC(=O)Nc1nccs1)N1CCOCC1 | 64.2%
21 | CC(C)(C)c1nnc(NCC(=O)N2CCc3sccc3C2)s1 | 33.83%
22 | CC(C)c1cc(NC(=O)CNC2CCCN(c3cccnn3)C2)on1 (configuration not stated) | 53.98%
23 | CN1CCN(C(=O)C2(NC(N)=O)CCCCC2)Cc2ccccc21 | 50.61%
24 | Cc1nc(C)n(CC2CCCN(Cc3nc(C4CC4)no3)C2)n1 (configuration not stated) | -38.96%
25 | NC(=O)COc1ccc(CNCc2cc(F)cc(F)c2)cc1 | 19.7%
26 | CN1CCN2C(=O)N(C3CCOCC3)C[C@H]2C1 | 52.36%

Row | SMILES | INHIBITION
27 | COc1ncc(C(=O)N2CCC3(CC2)C(=O)Nc2ccccc23)cn1 | 50.32%
28 | CCN(Cc1ccncc1)C(=O)c1cn(CCCc2ccccc2)nn1 | 30.42%
29 | CC(C(=O)N1CCn2cncc2C1)N1C[C@@H](C)O[C@@H](C)C1 (some centres not stated) | -28.11%
30 | Cc1cc(C(=O)N2CCc3ncnc(-c4cnn(C)c4)c3CC2)c(C)o1 | 55.94%
31 | COCCCn1ccnc1-c1cnc(OC)nc1 | -26.85%
32 | Cc1ccc2nc(C3CCN(CC4CC4)CC3)nn2c1 | 28.95%
33 | COc1ccc(CN2CCN(Cc3nccn3C)C(C)C2)cc1F (configuration not stated) | -13.34%
34 | COc1cccc(-n2nnc(C(=O)N3CCCC(C)C3)c2C)c1 (configuration not stated) | 5.91%
35 | c1csc(COC[C@H]2CCC[C@]23CN(Cc2ccoc2)CCO3)n1 | 36.29%
36 | CS(=O)(=O)NCc1cnc2n1CCN(Cc1cccnc1)CC2 | 8.36%
37 | COCCN1CCC(CNC(=O)C2(c3cccc(C)c3)CC2)CC1 | 3.9%
38 | Cn1cc(CN2CCCCC2c2ccc(-c3cccc(Cl)c3)nc2)cn1 (configuration not stated) | 15.59%
39 | CC(C)CSCCN1CCCN(S(C)(=O)=O)CC1 | -14.71%
40 | CCN(CCc1nccs1)C(=O)c1ccco1 | 44.23%
41 | c1cncc(-c2noc(CN3CCCC3Cn3cccn3)n2)c1 (configuration not stated) | 5.59%
42 | O=C(NC[C@H]1OC[C@@H](NC2CCC(F)(F)CC2)[C@@H]1O)N1CCOCC1 | 11.43%
43 | Cc1c(C(=O)NC2=NCCS2)cnn1-c1ccc(Br)cc1 | -23.27%
44 | CCc1ccc(CN2CCCn3c(nc(Cn4ccnc4)cc3=O)C2)o1 | 54.56%
45 | O=C(c1cnc(-c2cccs2)s1)N1CCCC(n2cccn2)C1 (configuration not stated) | 42.18%
46 | COCCC(=O)Nc1cnn(COc2ccc(F)cc2Cl)c1 | -17.37%
47 | CC(NCC1CCN(CCO)CC1)c1ccc(C(F)(F)F)cc1 (configuration not stated) | 55.39%
48 | COCCOC1CCN(C(=O)NCc2coc3ccccc23)CC1 | 40.88%
49 | CN1C(=O)[C@@H]2CC[C@H]1CN(C(=O)Nc1cccc3ccccc13)C2 | -110.62%
50 | Cc1ccc(C(=O)NCC(O)c2ccc(Cl)s2)c(=O)[nH]1 (configuration not stated) | 10.05%
51 | O=C(c1ccc(-n2cccn2)nc1)N1CCCC(n2cccn2)C1 (configuration not stated) | -9.61%
52 | COC(=O)c1cc(C(=O)N2CCC(C)CC2)n(-c2ccccc2)n1 | 35.23%

Row | SMILES | INHIBITION
53 | Cn1cc(-c2cnc(N3CCOCC3)nc2)cc1C(=O)NCCC#N | -0.45%
54 | CC(=O)c1cc(CC(=O)N2CCN(CCOc3ccccc3)CC2)cs1 | -18.33%
55 | Cc1cc(C)nc(NCCC(=O)NCCn2ccc3ccccc32)n1 | 50.94%
56 | Cc1nc(C2CCCN(C(=O)c3cccc4c3OCO4)C2)no1 (configuration not stated) | 27.31%
57 | CN(C)C(=O)[C@@H]1C[C@@H]2[C@@H](CCN2Cc2nccs2)O1 | 55.11%
58 | COCc1nc(C(=O)N2CCCC(n3ccnc3C(C)C)C2)cs1 (configuration not stated) | 52.52%
59 | O=C(Nc1cccnc1)c1ccc(-n2cncn2)nn1 | -7.69%
60 | CCSc1cc(C(=O)NCc2ccc(C(=O)NC)cc2)ccn1 | 19.48%
61 | Cc1ccc(CN2Cc3ccnn3CC(COCc3cccnc3)C2)o1 (configuration not stated) | 49.25%
62 | CC1=Nc2c(c(O)nn2C2CCOCC2)C(c2cccnc2)S1 (configuration not stated) | 18.76%
63 | CC(=O)N1CCN(C(C)c2nnc(CC(C)C)o2)CC1 (configuration not stated) | 2.02%
64 | c1cncc(COC2COC3(CCN(c4cnccn4)CC3)C2)c1 (configuration not stated) | -16.36%
65 | CN(C)S(=O)(=O)N1CCC2(COCc3cnc(-c4cccnc4)nc32)C1 (configuration not stated) | 19.51%
66 | CN1CCC(c2cccc(CCC(=O)NCC(N)=O)n2)CC1 | 7.64%
67 | c1cn(-c2ccc(CN3CCOC(Cn4cncn4)C3)cc2)cn1 (configuration not stated) | 40.88%
68 | COCC1CN(C(=O)c2ccnnc2)Cc2c1cnn2C (configuration not stated) | 6.57%
69 | CC(=O)N(C)c1nc(Cn2nnnc2C2CCCC2)cs1 | -26.07%
70 | Cc1ccc(CN2CC[C@H]3[C@H]2CC(=O)N3c2ccsc2)o1 | 43.05%
71 | CCn1c2c(ccc1=O)CC(N)CC2 (configuration not stated) | 13.38%
72 | CC(C)Oc1cc(N2CCC(N3CCC(O)CC3)CC2)nc(N)n1 | 2.39%
73 | CSC1(CNc2ccc(Br)cn2)CCOCC1 | 30.06%
74 | O=C(CN1CCN(c2ncccn2)[C@@H]2CS(=O)(=O)C[C@@H]21)N1CCCCC1 | 14.19%
75 | Cc1cc(CN(C)c2nc(-c3ccco3)nc3c2CCN(C)CC3)on1 | 67.05%
76 | COc1cc(C)c(NC(=O)CCn2cccc2)cc1OC | 30.42%
77 | C=C(C)CN(CC)Cc1nc(CC)no1 | 29.39%
78 | Cc1ccccc1C(=O)N1CCC2(CCC(C(=O)NCC3CC3)O2)CC1 (configuration not stated) | -28.91%

Row | SMILES | INHIBITION
79 | O=C(Cc1c(F)cccc1F)N1CCN(CC(=O)N2CCCC2)CC1 | 57.95%
80 | O=C(c1cccnc1O)N(Cc1ccsc1)CC1CCCO1 (configuration not stated) | -85.83%
81 | COc1cc(C(=O)O)ccc1OCC(=O)NCCc1ccccc1 | 10.1%
82 | CCC[C@@H]1CN(Cc2ccc(C(F)(F)F)nc2)C[C@H]1C(=O)O | 21.97%
83 | O=S(=O)(Cc1ccccc1F)NCCCN1CCCCC1 | 21.18%
84 | Cc1ccc(-c2noc(CN3CC(n4cc(C)cn4)C3)n2)cc1 | -21.39%
85 | OCCOCCN1CCCC1c1cccc(Cl)c1 (configuration not stated) | -17.64%
86 | c1cnc(NCc2cncc3c2CCN(Cc2ccsc2)C3)nc1 | 46.11%
87 | COc1c(C)cnc(CNC(=O)CCOCC(C)C)c1C | 5.17%
88 | CC(C)n1cnc2c1C(C(=O)N1CCCC1)N(S(C)(=O)=O)CC2 (configuration not stated) | 29.19%
89 | CNc1nc(C(=O)N2CCCn3nc(C(=O)N4CCCC4)cc3C2)cs1 | -38.39%
90 | O=C(c1ccoc1)N1CCn2cnc(COCC3CC3)c2C1 | 41.79%
91 | Cn1ccc2ccnc(CC3CN(C(=O)c4cscn4)C3)c21 | 52.82%
92 | CCn1cnnc1CNC(=O)N1CCC(C(=O)NC)CC1 | -29.11%
93 | Oc1cc(-c2ccccn2)nc(C2CCN(Cc3ccncc3)CC2)n1 | -1.49%
94 | CC(C)C[C@H](Nc1nc(C2CCCC2)nc2c1cnn2C)C(N)=O | 52.38%
95 | CCCc1noc(CNc2ccc(C(=O)N3CCCC3)cc2C)n1 | -11.2%
96 | Cn1cnc(S(=O)(=O)NCCN2CCCCCC2=O)c1Cl | 3.86%
97 | CC(=O)c1c(C)nn(S(=O)(=O)c2ccc(F)cc2)c1C | 16.13%
98 | Cc1cccc(NC(=O)CNC(=O)c2ccccc2F)c1 | 53.99%
99 | Cc1nc(N2CCC(O)(c3ccc(F)cc3)CC2)c2c(C)nn(C)c2n1 | 15.92%
100 | COc1cccc(CC(=O)N2CCCC2c2nc(C)c(C)c(O)n2)c1 (configuration not stated) | 55.74%
101 | c1ccc(-n2cc(CN3CCCC3Cn3cncn3)nn2)cc1 (configuration not stated) | 15.47%
102 | CC(C)c1nc(C2CCCN2C(=O)c2cnc[nH]2)no1 (configuration not stated) | -66%
